The text below walks through data of PubChem BioAssay (NCI).

SMILES strings stand for the structures. About 83,000 compounds went through this panel and 20% of them were active in at least one assay; those are over-represented in the sample as a whole.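 The test compound was applied at a single concentration to cells in 96-well plates for 48 hours, and percent growth was recorded.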 Unmarked numbers belong to inactive results. Active and inactive are the calls of the source. Rule for the calls: active = growth percent below 10; inactive = the rest.

Holding throughout (test): NCI-60 one-dose screen, 48 h (100 = growth as untreated, 0 = no growth, -100 = all killed)
Common to all, as to settings: 10 µM unless noted

Assay [1] deals with T-47D breast.
The test system of assay [2] is BT-549 breast.
Assay [3] deals with MDA-MB-435 melanoma.
For assay [4], the system named is SW-620 colon.
For assay [5], the system named is MCF7 breast.
Assay [6] relates to HCT-116 colon.
Assay [7] deals with HCC-2998 colon.
Assay [8] deals with KM12 colon.

With `Cc1ccn2cc(Cc3cc(=O)oc4c3ccc3ccccc34)c(=O)nc2c1`, the growth was 85.8% in assay [1]; 99.5% in assay [2]; 104% in assay [3]; 103% in assay [4]; 93.8% in assay [5]; 101% in assay [6]. The results for the growth in assay [7] and in assay [8] were 100% and 101%, respectively.

In the case of `S=c1ssnc1-c1ccccn1`, the growth in assay [1] was 27.1%; in assay [2], 49.5%; in assay [3], 36%; in assay [4], 5.79% (active); in assay [5], 27.4%; in assay [6], 6.31% (active). Moreover, the growth is 50.8% in assay [7] and 32.8% in assay [8].

Regarding `CCOC(=O)NNc1nncc2ccccc12`, the growth in assay [1] is 94.8%; in assay [2], 113%; in assay [3], 100%; in assay [4], 104%; in assay [5], 105%; in assay [6], 106%. Moreover, the results for the growth in assay [7] and in assay [8] were 103% and 101%, respectively.

`C=CCOc1ccc(/C(Cl)=N/N=C(\Cl)c2cc(OC)c(OC)c(OC)c2)cc1`: the growth in assay [1] is 47.6%; in assay [2], 89.5%; in assay [3], 80.6%; in assay [4] it was 68.3%; in assay [5] it was 42.8%; in assay [6], 70.2%. Further, the growth in assay [7] was 75.6%; in assay [8] it was 67.9%.

For `O=S(c1ccccc1)c1ccc2nnnn2n1` (stereo unspecified), the growth in assay [1] is 91.7%; in assay [2], 98.1%; in assay [3], 108%; in assay [4], 59.9%; in assay [5], 86.3%; in assay [6] it was 60.7%. The growth in assay [7] was 113%; in assay [8], 98.2%.

Take `COc1cc(/C=C/C(=O)c2ccc(Oc3ncnc4ccccc34)cc2)cc(OC)c1OC`: the growth in assay [1] was 35.9%; in assay [2], 58%; in assay [3], 50.6%; in assay [4] it was 53.2%; in assay [5], 27%; in assay [6] it was 52.8%. Also, the figures for the growth in assay [7] and in assay [8] were 108% and 19.4%, respectively.

Consider `C=C1C(=O)O[C@H]2[C@H]1CC/C(COC(=O)OC/C1=C/CC[C@@]3(C)O[C@H]3[C@H]3OC(=O)[C@@H](CN(C)C)[C@@H]3CC1)=C\CC[C@@]1(C)O[C@@H]21`, for which the growth is -15.2% (active) in assay [1]; -1.01% (active) in assay [2]; 2.87% (active) in assay [3]; -56.5% (active) in assay [4]; -29.7% (active) in assay [5]; -72.7% (active) in assay [6]. In addition, the growth in assay [7] was 79.8%; in assay [8] it was 37.9%.

On to `CCCCCCCCN(CCCCCCCC)CC(O)c1cc(-c2ccccc2)nc2ccc(OC)cc12` (stereo unspecified), for which the growth is 77% in assay [1]; 78.8% in assay [2]; 60.1% in assay [3]; 23.6% in assay [4]; 67% in assay [5]; 8.32% (active) in assay [6]. Further, the growth in assay [7] was 101%; in assay [8], 82.9%.

As for `CCOc1ccc(NC(=O)Nc2cc(C(C)C)ccc2C)cc1`, the growth in assay [1] was 77.3%; in assay [2], 114%; in assay [3], 85%; in assay [4] it was 91.1%; in assay [5], 111%; in assay [6], 36.3%. In addition, the growth was 59.8% in assay [7] and 75.4% in assay [8].

Consider `Cc1ccc2oc(=O)cc(C3C(C#N)=C(N)Oc4c3ccc3ccccc43)c2c1` (stereo unspecified), for which the growth in assay [1] is 69%; in assay [2], 70.2%; in assay [3] it was 6.57% (active); in assay [4] it was 55%; in assay [5] it was 42.1%; in assay [6], 69.2%. Besides, the results for the growth in assay [7] and in assay [8] were 91.4% and 55.1%, respectively.

For `N#Cc1c2c(c(N)[nH]c1=O)C(=O)NC2(O)c1ccccc1` (stereo unspecified), the growth in assay [1] was 103%; in assay [2], 105%; in assay [3], 109%; in assay [4], 111%; in assay [5] it was 99.6%; in assay [6] it was 104%. Besides, the growth was 101% in assay [7] and 102% in assay [8].

Regarding `COc1ccc(-c2nn(-c3ccc(NC(=O)c4ccc(Cl)c(C(F)(F)F)c4)cc3)cc2-c2ccncc2)cc1Cl`, the growth in assay [1] was 46.1%; in assay [2], 40.5%; in assay [3] it was 23.2%; in assay [4], 16%; in assay [5], 22.5%; in assay [6], 15.8%. Further, the growth in assay [7] was 9.69% (active); in assay [8], 14.8%.

Consider `COc1ccc(C2=NN(C(=O)COc3ccc(Cl)cc3)C(O)(c3cc(F)c(Cl)cc3Cl)C2)cc1` (stereo unspecified), for which the growth in assay [1] was 95.3%; in assay [2] it was 115%; in assay [3], 91.7%; in assay [4], 100%; in assay [5], 96.3%; in assay [6] it was 86.4%. Besides, the growth in assay [7] was 104%; in assay [8], 89.1%.

As for `CN1C(=O)C2(SCC(C(=O)NCC(=O)OC(C)(C)C)N2C(=O)C2CCCCC2)c2ccccc21` (stereo unspecified), the growth in assay [1] is 82.9%; in assay [2], 109%; in assay [3], 104%; in assay [4], 98.7%; in assay [5], 97.9%; in assay [6], 96.3%. Moreover, the growth in assay [7] is 106%; in assay [8] it was 101%.

As for `COc1cc2ncn3c(=O)c4c5c(sc4nc3c2cc1OC)CCCCC5`, the growth in assay [1] is 84.7%; in assay [2], 105%; in assay [3] it was 109%; in assay [4], 101%; in assay [5], 86.8%; in assay [6], 97.4%. The growth is 106% in assay [7] and 99.2% in assay [8].

Consider `CCCCCn1ncc(-c2c(O)c(O)cc3c(O)c(-c4c(C)cc5c(-c6cnn(CCCCC)n6)c(O)c(O)cc5c4O)c(C)cc23)n1`, for which the growth in assay [1] was -5.48% (active); in assay [2], 7.18% (active); in assay [3], 17.1%; in assay [4] it was 18.5%; in assay [5], 4.84% (active); in assay [6] it was 3.24% (active). In addition, the growth was 0.112% (active) in assay [7] and 4.29% (active) in assay [8].

For `CC1(C)CC(=O)C2=C(C1)OC1=C(C(=O)CC(C)(C)C1)C2c1ccc(OCc2cn(-c3ccc(F)cc3F)nn2)cc1`, the growth was 98.5% in assay [1]; 110% in assay [2]; 92.4% in assay [3]; 118% in assay [4]; 87.2% in assay [5]; 91.9% in assay [6]. Further, the growth in assay [7] was 122%; in assay [8] it was 90.2%.

For the molecule `Cc1cn(C2CC(N=[N+]=[N-])C(COP(=O)(O)OP(=O)(O)OP(=O)(O)O)O2)c(=O)[nH]c1=O` (stereo unspecified), the growth in assay [1] is 111%; in assay [2] it was 115%; in assay [3], 107%; in assay [4], 109%; in assay [5], 104%; in assay [6], 94.1%. The growth is 97.6% in assay [7] and 108% in assay [8].

As for `C=C1C(=O)O[C@H]2[C@H]1CC/C(COC(=O)c1cccc3ccccc13)=C\CC[C@@]1(C)O[C@@H]21`, the growth in assay [1] is -60% (active); in assay [2], -45.1% (active); in assay [3], -54.2% (active); in assay [4], -52.8% (active); in assay [5], -42.9% (active); in assay [6], -93.8% (active). For the same molecule, the values for the growth in assay [7] and in assay [8] were 62.7% and 19.9%, respectively.

Turning to `C[C@]12O[C@H]1[C@H](O)c1c(cc(O)c3c1C(=O)c1cccc(O)c1-3)C2=O`, the growth in assay [1] was 100%; in assay [2], 95.5%; in assay [3] it was 104%; in assay [4], 113%; in assay [5], 97.9%; in assay [6] it was 93.4%. In addition, the growth is 112% in assay [7] and 103% in assay [8].

Consider `C=C1C(=O)O[C@H]2[C@H]1CC/C(COC(=O)n1ccnc1C)=C\CC[C@@]1(C)O[C@@H]21`, for which the growth in assay [1] was 85%; in assay [2], 97.3%; in assay [3], 99.5%; in assay [4], 85%; in assay [5], 87.8%; in assay [6] it was 89%. Moreover, the growth in assay [7] and in assay [8] was 103% each time.

On to `COc1ccc(-c2[nH]c3ccccc3c2/C=C(\C#N)S(=O)(=O)c2ccccc2)cc1`, for which the growth was 66.7% in assay [1]; 80.5% in assay [2]; -5.59% (active) in assay [3]; 28.6% in assay [4]; 6.42% (active) in assay [5]; 11% in assay [6]. In addition, the results for the growth in assay [7] and in assay [8] were -29.2% (active) and 7.51% (active), respectively.

On to `Nn1c(SCC(=O)Nc2cc(Cl)c(Cl)cc2Cl)nnc1-c1cc(F)c(Cl)cc1Cl`, for which the growth in assay [1] is 97.5%; in assay [2], 87.4%; in assay [3] it was 91.2%; in assay [4] it was 106%; in assay [5], 78.8%; in assay [6] it was 91.2%. The figures for the growth in assay [7] and in assay [8] were 139% and 110%, respectively.

For the molecule `Cc1ccc2c(C3C(C#N)=C(N)Oc4cc5ccccc5cc43)cc(=O)oc2c1` (stereo unspecified), the growth is 35.9% in assay [1]; 47.9% in assay [2]; -48.2% (active) in assay [3]; 27.1% in assay [4]; 17.9% in assay [5]; 15.9% in assay [6]. Also, the growth in assay [7] is 58.9%; in assay [8], 24.1%.

Turning to `CC(C(=O)O)N1C(N)=NNC1c1ccccc1O` (stereo unspecified), the growth in assay [1] is 59.7%; in assay [2] it was 104%; in assay [3], 104%; in assay [4], 95.7%; in assay [5], 80.4%; in assay [6] it was 87.4%. Moreover, the growth in assay [7] was 92.7%; in assay [8], 93.9%.

As for `CCOc1ccc(NC2=C(Cl)C(=O)c3ccccc3C2=O)cc1`, the growth in assay [1] is 66.7%; in assay [2], 77.6%; in assay [3], 67.1%; in assay [4], -51.3% (active); in assay [5], 46.1%; in assay [6], 80.6%. Moreover, the results for the growth in assay [7] and in assay [8] were 57.7% and 72.9%, respectively.

On to `CC1CCc2cc(F)cc3c(=O)c(C(=O)O)cn1c23` (stereo unspecified), for which the growth is 99.7% in assay [1]; 104% in assay [2]; 94.8% in assay [3]; 106% in assay [4]; 112% in assay [5]; 105% in assay [6]. The growth in assay [7] was 105%; in assay [8], 102%.

As to `O=c1c2ccccc2[nH]n1Cc1ccc2c(c1)OCO2`, the growth in assay [1] was 88.9%; in assay [2], 107%; in assay [3] it was 105%; in assay [4] it was 108%; in assay [5] it was 90.8%; in assay [6], 99.9%. In addition, the growth in assay [7] is 106%; in assay [8] it was 102%.

With `NC(CCCC(N)C(=O)c1ccccc1)C(=O)O` (stereo unspecified), the growth in assay [1] was 89.9%; in assay [2], 104%; in assay [3], 105%; in assay [4], 110%; in assay [5], 91.2%; in assay [6], 99.2%. Moreover, the growth in assay [7] was 103%; in assay [8] it was 101%.

Turning to `CC1(C)Cc2c(Br)c(Br)c(Br)c(OCC(O)CN3CCN(c4ccccn4)CC3)c2O1` (stereo unspecified), the growth in assay [1] is 88.5%; in assay [2], 101%; in assay [3], 66.8%; in assay [4], 85.5%; in assay [5] it was 67.6%; in assay [6], 55.5%. Further, the growth in assay [7] was 92.7%; in assay [8] it was 80.7%.

In the case of `COc1cc2ncnc(Oc3ccc(NC(=O)Nc4ccc(CN5CCOCC5)c(C(F)(F)F)c4)c4ccccc34)c2cc1OC`, the growth is 10.3% in assay [1]; 25.2% in assay [2]; 6.39% (active) in assay [3]; 24.8% in assay [4]; 8.45% (active) in assay [5]; 17.4% in assay [6]. Also, the results for the growth in assay [7] and in assay [8] were 75.9% and 6.26% (active), respectively.

`Cn1cnc([N+](=O)[O-])c1N1c2ccncc2Sc2ccncc21`: the growth in assay [1] is 86%; in assay [2], 113%; in assay [3], 110%; in assay [4] it was 95.1%; in assay [5], 101%; in assay [6], 95.7%. In addition, the figures for the growth in assay [7] and in assay [8] were 114% and 103%, respectively.
